Bioassay records: PubChem BioAssay, Broad Institute
Shown is part of a subset that was picked to be rich in hits.
BL2 CD40 inh = CD40 pathway inhibition in BL2 cells; inhibition, % at 10 µM; 0.94% of 83,000 active; BL2 NF-kB luciferase reporter, CD40L-induced, 4 h;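 active means mean inhibition of at least 50% with a set share of replicates also reaching that level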;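 further: 0% = neutral control wells and 100% = IKK inhibitor VII at 50 µM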
Numbers without * were called inactive; ! = not confirmed by another sample; [ ] = another dose, or the depositor's remark.

SMILES	BL2 CD40 inh
Cc1ccc(OC(=O)N(C)C[C@@H]2OCc3ccccc3-c3c(n(C)c4ccccc34)C(=O)N([C@@H](C)CO)C[C@H]2C)cc1	55*[25 µM]
C[C@]12CC[C@@H](O)C[C@@H]1CC[C@@H]1[C@@H]2CC[C@]2(C)C(=O)CC[C@@H]12	12
CC1OC(OC2C(O)CC(OC3C(O)CC(OC4CCC5(C)C(CCC6C5CCC5(C)C(C7=CC(=O)OC7)C(O)CC65O)C4)OC3C)OC2C)CC(O)C1O (stereo not given)	58*
CCN(CC)C(=O)c1ccc(NC(=O)c2cccc(S(=O)(=O)N3CCN(Cc4ccccc4)CC3)c2)cc1	17
C/C=C/c1ccc(C2[C@@H]3CN(C(=O)CN(C)C)C[C@H]2N3)cc1 (stereo not given in full)	-3[25 µM]
O=C(O)[C@H]1[C@H](CO)[C@H]2Cn3c(ccc(-c4ccccc4)c3=O)[C@@H]1N2C(=O)C1CCCCC1	-5[25 µM]
COc1ccc2[nH]c3c(c2c1)CCN=C3C	58*
COc1ccc2[nH]cc(CCN)c2c1	-4
CC1CC(C)CC(C)C(O)C(C#N)=CC=CCC(C2CCCC2C(=O)O)OC(=O)CC(O)C(C)C1 (stereo not given)	94*
CN1[C@@H]2CN(S(C)(=O)=O)C[C@H]1C2c1ccc(Br)cc1 (stereo not given in full)	28*!
O=C(C1CC1)N1C[C@@H]2N[C@H](C1)[C@@H]2c1ccc(-c2ccncc2)cc1	70*
OC[C@@H]1Nc2ccc(C#Cc3cccnc3)cc2[C@@H]2NCC[C@H]12	-2[25 µM]
COP(=S)(OC)SCN1C(=O)c2ccccc2C1=O	32*
CC(=O)OC1CC2(O)C3CCC4CC(O)CCC4(C)C3CCC2(C)C1C1=CC(=O)OC1 (stereo not given)	75*
CCN1C[C@]2(COC)CCC(OC)[C@@]34C5C[C@]6(O)[C@H](OC(=O)c7ccc(OC)cc7)C5[C@@](OC(C)=O)(C[C@H]6OC)[C@@H]([C@H](OC)C23)[C@@H]14 (stereo not given in full)	11[25 µM]
C/C=C/c1ccc(C2[C@@H]3CN(C(=O)C4CC4)C[C@H]2N3)cc1 (stereo not given in full)	1
CCN(CC)C(=O)c1ccc(NC(=O)c2ccc(N3CCCC3=O)cc2)cc1	16
CC(C)NC(=O)N1C[C@@H]2C(c3ccc(Br)cc3)[C@H](C1)N2C (stereo not given in full)	-4
C[C@H](CO)N1C[C@H](C)[C@H](CN(C)C(=O)Oc2cccc3ccccc23)OCc2cn(nn2)CCCC1=O	3[25 µM]
O=[N+]([O-])c1ccc(N2CC2)c([N+](=O)[O-])c1	1
O=C(Cc1ccncc1)N1CCCCN2[C@@H](CO)[C@@H](c3ccc(C#Cc4ccccc4F)cc3)[C@@H]2C1	-9[25 µM]
C[C@]12CC[C@H](O)C[C@@H]1CC[C@H]1[C@H]3CCC(=O)[C@@]3(C)CC[C@@H]12	2
COc1cccc(-c2ccc([C@@H]3[C@H](CO)N4CCCCN(C(=O)Cc5ccncc5)C[C@@H]34)cc2)c1	-17[25 µM]
CS(=O)(=O)N1C[C@@H]2N[C@H](C1)C2c1ccccc1 (stereo not given in full)	-5
CC(C)(C)n1cc(C(=O)c2ccc3ccccc3c2O)cn1	54*
SMILES	BL2 CD40 inh
CC=Cc1ccc2n(c1=O)C[C@H]1[C@H](CO)[C@@H](C(=O)N(C)C)N[C@@H]21 (mixture of isomers)	4
C#CCN1C(C)=C(C(=O)CCO)C(c2cccc(-n3oo3)c2)C(C(=O)OC)=C1C (stereo not given)	4[25 µM]
CS(=O)(=O)N1C[C@@H]2C(c3ccccc3)[C@H](C1)N2CC1CC1 (stereo not given in full)	-6
CC(=O)N1C[C@@H]2C(c3ccc(Br)cc3)[C@H](C1)N2CC1CC1 (stereo not given in full)	7
C=CCN1[C@@H]2CN(C(C)=O)C[C@H]1C2c1ccc(Br)cc1 (stereo not given in full)	11
COC(=O)[C@@H]1[C@@H](CO)[C@@H]2Cn3c(cccc3=O)[C@H]1N2Cc1nccs1	12[25 µM]
CC1=C[C@H]2[C@]3(O)[C@H](C)[C@@H](O)[C@@]4(O)[C@H]([C@@H]3C=C(CO)C[C@]2(O)C1=O)C4(C)C	-1[25 µM]
CC(=O)N1C[C@@H]2N[C@H](C1)C2c1ccc(Br)cc1 (stereo not given in full)	-8
CCCNC(=O)[C@@H]1[C@@H](CO)[C@@H]2Cn3c(cccc3=O)[C@@H]2N1C	-4
COC(=O)[C@@H]1[C@@H](CO)[C@@H]2Cn3c(cccc3=O)[C@@H]2N1CC1CC1	4[25 µM]
O=C(Cc1ccncc1)N1CCCCN2[C@H](CO)[C@H](c3ccc(-c4ccncc4)cc3)[C@@H]2C1	-10[25 µM]
O=C(Cc1cccnc1)N1CCCCN2[C@H](CO)[C@@H](c3ccc(C#CC4(O)CCCC4)cc3)[C@H]2C1	-2[25 µM]
O=C(Cc1ccncc1)N1CCCCN2[C@@H](CO)[C@H](c3ccc(C#Cc4ccccc4F)cc3)[C@@H]2C1	-2[25 µM]
COc1ccc2[nH]c(C)c(CCNCc3cn(C)c4ccccc34)c2c1	25
COc1ccc(OC(=O)N(C)C[C@H]2OCc3ccccc3-c3c(n(C)c4ccccc34)C(=O)N([C@H](C)CO)C[C@@H]2C)cc1	-3
Cc1ccc(OC(=O)N(C)C[C@H]2OCc3ccccc3-c3c(n(C)c4ccccc34)C(=O)N([C@@H](C)CO)C[C@@H]2C)cc1	31[25 µM]
CC12CCC3C(CCC4C(=O)C(=O)CCC43C)C1CCC2=O (stereo not given)	4[25 µM]
O=C(Cc1ccccn1)N1CCCCN2[C@@H](CO)[C@H](c3ccc(-c4ccccc4F)cc3)[C@@H]2C1	7[25 µM]
CC(C)NC(C)C(=O)c1ccc2ccccc2c1 (stereo not given)	9
O=C(O)[C@@H]1[C@@H](CO)[C@@H]2Cn3c(ccc(-c4ccc(F)cc4)c3=O)[C@H]1N2CC1CCCCC1	2[25 µM]
CC(C)NC(=O)N1C[C@@H]2N[C@H](C1)C2c1ccc(Br)cc1 (stereo not given in full)	8
Cc1ccc(OC(=O)N(C)C[C@H]2OCc3ccccc3-c3c(n(C)c4ccccc34)C(=O)N([C@H](C)CO)C[C@H]2C)cc1	38[25 µM]
COC(=O)[C@@H]1[C@@H](CO)[C@@H]2Cn3c(ccc(-c4cccc(F)c4)c3=O)[C@H]1N2Cc1ccncc1	2[25 µM]
COc1cccc(CN2CC3(C2)[C@H](c2ccccc2)[C@H](CO)N3C(=O)Cc2ccccc2)c1	12[25 µM]
CCN(CC)C(=O)c1ccc(NC(=O)Nc2ccccc2F)cc1	83*
SMILES	BL2 CD40 inh
COC(=O)[C@@H]1[C@@H](CO)[C@@H]2Cn3c(ccc(-c4cncnc4)c3=O)[C@H]1N2S(=O)(=O)c1ccccc1C	-8[25 µM]
COC(=O)[C@H]1[C@H](CO)[C@H]2Cn3c(ccc(-c4cccc(F)c4)c3=O)[C@@H]1N2Cc1ccncc1	-7[25 µM]
O=C(O)[C@H]1[C@H](CO)[C@H]2Cn3c(ccc(-c4ccc(F)cc4)c3=O)[C@@H]1N2CC1CCCCC1	-3[25 µM]
CC12CCC3C(CCC4(O)CC(O)CCC34C=NO)C1(O)CCC2C1=COC(=O)C1 (stereo not given)	56*
O=C(O)C[C@@H]1CC[C@H]2NC[C@H](O)COC[C@@H]2O1	0[25 µM]
O=[N+]([O-])c1ccc(N2CCOCC2)c2c1no[n+]2[O-]	86*
O=C(Cc1ccccc1)N1CCCCN2[C@@H](CO)[C@H](c3ccc(C#Cc4ccccc4)cc3)[C@@H]2C1	10
